This is part of a sample that, as a whole, favours compounds with a hit. Of some 83,000 tested, about 20% had one in any assay.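 A percent growth of 40 corresponds to 60% growth inhibition; 0 means no net growth; -100 means all cells died. Active threshold: below 10.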 Calls of active or inactive are those of the source.

Our source for the growth values is PubChem BioAssay (NCI).

In this assay the test system is SNB-75 CNS. The assay can be described thus: NCI-60 one-dose screen, 48 h (100 = growth as untreated, 0 = no growth, -100 = all killed). As to conditions: 10 µM unless noted.
Turning to `COC1C/C(=N\O)C2OC(c3ccccc3)OCC2O1` (stereo not given), the growth was 66.1% (inactive).

For `CC[C@H](Nc1nc(N)nc(C)c1C#N)c1nc2cccc(NCc3ccc(C(=O)NO)cc3)c2c(=O)n1-c1ccccc1`, the growth is 14.3% (inactive).

With `Cc1nn(-c2ccccc2)c2nc(C)n(-c3ccc(Br)cc3)c(=O)c12`, the growth is -6.84% (active).

With `Cc1ccc2c(NCCCN(C)C)c3c(C)nn(C)c3nc2c1`, the growth is 25.5% (inactive).

On to `NC(CC(=O)O)C(=O)OCc1ccccc1` (stereo not given), for which the growth is 65.5% (inactive).

Consider `NCCN1CCN(c2nccc(-c3ccc4ccccc4c3)n2)CC1`, for which the growth is 82.1% (inactive).

For `Nc1ccc(Nc2nccc(-c3ccc4ccccc4c3)n2)cc1`, the growth is 39% (inactive).

As for `CCCNc1nc(SC)nc(-c2cccc(N)c2)c1C#N`, the growth was 54.5% (inactive).

For `CN(C)CCOc1ccc(-c2nc3ccc(-c4nc5ccc(N6CCN(C)CC6)cc5[nH]4)cc3[nH]2)cc1`, the growth is 89.8% (inactive).

In the case of `CCCCCCCCCCCCN1CCCC(C)C1` (stereo not given), the growth was 73.4% (inactive).

On to `COc1ccc(-c2nc(Nc3cc(C)[nH]n3)c3ccccc3n2)cc1`, for which the growth is -33.5% (active).

As for `CN[C@@]12CC3(C=CC(=O)C=C3)O[C@]1(Cc1ccc(OC)cc1)N(C)C(=O)N2`, the growth was 74.3% (inactive).

Regarding `COc1cc2cc(COc3nccc(-c4ccc(Cl)cc4)n3)c(=O)[nH]c2cc1OC`, the growth is 91.6% (inactive).

For `Cc1ccc(S(=O)(=O)N(CCc2ccc(Cl)cc2)S(=O)(=O)c2ccc(C)cc2)cc1`, the growth is 67.7% (inactive).

Turning to `CC[C@H](Nc1cc(C)nc(N)n1)c1nc2cccc(NCc3ccc(C(=O)NO)cc3)c2c(=O)n1-c1ccccc1`, the growth was 15.7% (inactive).
